This passage reports outcome and AC50 results from PubChem BioAssay (EPA / NIEHS).

SMILES strings stand for the structures. Results filed as inconclusive are left out. The source made the active and inactive calls. How the source made its calls: active means hit-call score of the fitted dose curve at least 0.9, where 1 is the maximum; inconclusive means response in the unintended direction; inactive means score below 0.9.

rat CYP2C12, Cyp2c12 (gene 25011), sequence (P11510 whole entry, looked up): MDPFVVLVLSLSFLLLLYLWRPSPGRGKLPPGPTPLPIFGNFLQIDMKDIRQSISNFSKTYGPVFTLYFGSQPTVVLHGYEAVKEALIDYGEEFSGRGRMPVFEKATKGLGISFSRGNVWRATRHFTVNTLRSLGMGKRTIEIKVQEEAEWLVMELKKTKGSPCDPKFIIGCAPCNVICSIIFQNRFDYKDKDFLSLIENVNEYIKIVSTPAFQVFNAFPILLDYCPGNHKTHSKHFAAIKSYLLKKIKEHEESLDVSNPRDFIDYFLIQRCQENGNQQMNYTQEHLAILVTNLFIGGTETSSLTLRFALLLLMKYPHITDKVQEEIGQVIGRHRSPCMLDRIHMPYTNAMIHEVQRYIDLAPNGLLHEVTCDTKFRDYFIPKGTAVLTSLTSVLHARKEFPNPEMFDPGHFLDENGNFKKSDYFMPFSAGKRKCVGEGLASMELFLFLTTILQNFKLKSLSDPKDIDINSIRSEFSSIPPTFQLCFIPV

The target in this test is rat CYP2C12, Cyp2c12 (gene 25011) (UniProt P11510). The test is described as follows: NVS_ADME_rCYP2C12: NovaScreen (NVS) CYP450-related Enzyme Activity (ADME) Assay for rat CYP2C12 (AID 2283119). As for the experimental part:
NVS_ADME_rCYP2C12 is a biochemical, single-readout assay that uses extracted gene-proteins in a cell-free assay. Measurements were taken 0.5 hour after chemical dosing in a 96-well plate.NVS_ADME_rCYP2C12 is one of one assay component(s) measured or calculated from the NVS_ADME_rCYP2C12 assay. It is designed to make measurements of enzyme activity, a form of enzyme reporter, as detected with fluorescence intensity signals by Fluorescence technology.Data from the assay component NVS_ADME_rCYP2C12 was analyzed into 1 assay endpoint. This assay endpoint, NVS_ADME_rCYP2C12, was analyzed in the positive analysis fitting direction relative to Acetonitrile as the negative control and baseline of activity. Using a type of enzyme reporter, loss-of-signal activity can be used to understand changes in the enzymatic activity as they relate to the gene Cyp2c12. Furthermore, this assay endpoint can be referred to as a primary readout, because this assay has produced multiple assay endpoints where this one serves a enzymatic activity function. To generalize the intended target to other relatable targets, this assay endpoint is annotated to the cyp intended target family, where the subfamily is xenobiotic metabolism.
Binding assays used specific radioligands (tritiated, iodinated) with non-radioactive competitive displacement ligands in agonist or antagonist protocols (as indicated) and various reference compounds and inhibitors to titrate specific binding to receptors and transporters. Most enzyme assays (CYPs, kinases, phosphatases, proteases, HDACs) used recombinant protein and specific substrates (fluorescence mostly, some colorimetric and radioactive) and inhibitors, followed by a biochemical separation of substrate and product. All assays for the biochemical HTS were initially run in duplicate at a single concentration (10 uM for CYP450 assays and 25 uM for all others). […] Each assay was run with positive and negative controls, and concurrent controls on every plate. The follow-up (secondary) screen tested active chemical-pairs in concentration series, as well as a few additional assays not tested in the primary screen, some selected negative inactives, and several cases re-run in the concentration series for confirmatory purposes.
As for `[2H]C1([2H])[n+]2ccccc2-c2cccc[n+]2C1([2H])[2H]`, the call was inactive.

On to `CCCN(CCOc1c(Cl)cc(Cl)cc1Cl)C(=O)n1ccnc1`, for which the AC50 is 4.58 µM (active).

Consider `O=C(Nc1ccccc1)Nc1cnns1`, for which the call was inactive.

Regarding `COP(=S)(OC)Oc1ccc([N+](=O)[O-])cc1`, the concentration at half-maximal activity (AC50) is 6.47 µM (active).

As for `N#Cc1c(Cl)c(Cl)c(Cl)c(C#N)c1Cl`, the result was inactive.

For `O=C1c2ccccc2C(=O)N1SC(Cl)(Cl)Cl`, the call was inactive.

Take `O=C(NC(=O)c1c(F)cccc1F)Nc1ccc(OC(F)(F)C(F)OC(F)(F)F)c(Cl)c1` (stereo not given): the compound was classed as inactive.

With `CC(C)(C)C(O)/C(=C\c1ccc(Cl)cc1Cl)n1cncn1` (stereo not given), the AC50 was 1.25 µM (active).

In the case of `CCOC1Oc2ccc(OS(C)(=O)=O)cc2C1(C)C` (stereo not given), the AC50 was 2.33 µM (active).

For `CNC(=O)Oc1ccccc1OC(C)C`, the compound was classed as inactive.
